In all, about 2,100 compounds went through this assay and about 210 (10%) were called active. Inconclusive results (about 53%) are left out. Calls come from the whole dose curve; as a rule, active = well fitted inhibition curve with a large enough effect; inconclusive = small, poorly fitted or top-dose-only effect, or effect the other way; inactive = no such curve, though single readings can be large or run the other way. The list shows a part of the results.
Assay: IN Cell qHTS Assay for Inhibitors of the mTORC1 Signaling Pathway in MEF (Tsc2-/-, p53-/-) Cells: Sytravon; note: nearly all actives have a fitted effect of over 60% in size
Settings: phospho-rpS6 immunofluorescence, 24 h; series mostly up to 38.3 µM
Summary of the method: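 Tsc2-/-, p53-/- MEFs (empty-vector) treated with compound 24 h at 37 degree Celsius, then fixed and stained for phospho-rpS6 Ser235/236 (Alexa-488) plus Hoechst. Reported as % positive cells, thresholds set against 7.5 nM rapamycin and DMSO wells.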
Potency is the fitted concentration of half-maximal effect.

Potency, inactive:
Cc1oc2ccc(O)c(CN3CCCCCC3)c2c1C(=O)Nc1cccc(Cl)c1C
COc1ccc(-c2cc(C(=O)Nc3ccc4c(c3)OCO4)no2)cc1
CCCCN(CC)CCCNC(=O)c1ccc2c(c1)N(Cc1ccc(C)cc1)C(=O)c1ccccc1S2
CCN(C(=O)CN1C(=O)c2ccccc2Sc2ccc(C(=O)OC)cc21)c1cccc(C)c1
CC(C)Oc1cccc(C2CC(=O)Nc3cc4c(cc32)OCO4)c1 (centres undefined)
CCc1c(C)nc2nc(-c3ccccc3)nn2c1NCc1ccc(C)cc1
CCc1ccc(NC(=O)C2CCC(CNS(=O)(=O)c3ccc4c(c3)CC(C)N4C(C)=O)CC2)cc1 (centres undefined)
CC1C(=O)Nc2ccc(S(=O)(=O)Nc3ccccc3Br)cc2NC1=O (centres undefined)
Cc1ccc(-n2c(SCc3ccccc3C)nc3[nH]ncc3c2=O)cc1C
Cc1ccc(S(=O)(=O)Cc2ccc(C(=O)N3CCN(c4cccc(C)c4C)CC3)o2)cc1
CCC(C)NC(=O)CCCn1c(=O)c2cccn2c2ccccc21 (centres undefined)
CCOc1ccccc1CNC(=O)CCc1cn(C)c2ccccc12
COc1ccc(-n2c(SCCC(C)C)nc3sc4c(c3c2=O)CC(C(C)C)OC4)cc1 (centres undefined)
O=S(=O)(c1ccc(Cl)cc1)c1nc(-c2ccco2)oc1SCc1ccccc1F
Cc1ccc2onc(CC(=O)Nc3cccc(C(F)(F)F)c3)c2c1
CCc1ccc(NC(=O)c2ccc(F)c(S(=O)(=O)NCc3ccc(Cl)c(Cl)c3)c2)cc1
CCC(C)NC(=O)c1sc2nc(C)c(C(=O)Nc3ccc(C)cc3C)c(-c3ccc(Cl)cc3)c2c1N (centres undefined)
CCOc1ccc(/C=C/c2nc(C#N)c(NCCCN(C)C)o2)cc1
Cc1ccc(S(=O)(=O)c2nc(S(=O)(=O)c3ccccc3)sc2NCCCOC(C)C)cc1
CC(CNC(=O)c1ccc2nc(CCc3ccccc3)oc2c1)c1ccccc1 (centres undefined)
Cc1cccc(OCC(=O)Nc2ccccc2OCc2cc(=O)n3ccccc3n2)c1
Cc1nnc(N2CCCC(C(=O)Nc3cc(F)ccc3F)C2)c2nn(-c3ccccc3)c(C)c12 (centres undefined)
Cc1cc(NC(=O)C2CCC(CNS(=O)(=O)c3ccc(Br)s3)CC2)ccc1Br (centres undefined)
CCCN1CCN(c2ncnc3sc(C(=O)Nc4ccc(OC(F)(F)F)cc4)c(C)c23)CC1
Cc1cccc(OCC(=O)N(Cc2ccc(C(C)(C)C)cc2)Cc2ccco2)c1
CCCC1=Nc2cc(C(=O)NCCc3ccccc3)ccc2Sc2ccc(C)cc21
CCN1C(C(=O)c2ccccc2)=C(OC(=O)COc2ccc(OC)cc2)c2ccccc2S1(=O)=O
Cc1cccc(N2CCN(C(=O)Cn3nc(Cc4cccnc4)c4ccccc4c3=O)CC2)c1C
CCOC(=O)c1c(NC(=O)c2ccc(S(=O)(=O)N3CCC(C)CC3)cc2)sc2c1CCN(C)C2
COc1ccc(OC2CCN(S(=O)(=O)c3ccc(OC)cc3)CC2)cc1
COc1ccc(Cl)cc1NC(=O)c1c(NCc2cccs2)sc2c1CCC(C)C2 (centres undefined)
O=S(=O)(c1ccccc1)n1nc(-c2ccc(Cl)cc2)nc1NCc1ccc(F)cc1
COc1cccc(C2=CC(c3cc(Br)ccc3F)n3nnnc3N2)c1 (centres undefined)
NC(=O)CSc1nc2ccc(NC(=O)COc3ccccc3Cl)cc2s1
COc1cc(-c2nc(-c3ccccc3)c(-c3ccc(Br)cc3)[nH]2)cc(OC)c1O
CCCCC(=O)OC1=C(C(=O)c2ccccc2)N(CCC)S(=O)(=O)c2ccccc21
CCOC(=O)c1cc(-c2ccccc2)n(-c2cccc(C(=O)N(C)c3ccc(C)cc3)c2)c1C
CCCN(Cc1cccs1)C(=O)Nc1ccccc1C
O=C(CSc1nccn1-c1ccc(Cl)cc1)Nc1ccc(Cl)c(Cl)c1
CCOc1ccccc1NC(=O)CN1C(=O)C(=O)c2ccccc21
C=CCc1ccc(OCc2ccc(C(=O)Nc3ccc(NC(C)=O)cc3)o2)c(OC)c1
COc1cccc(NC(=O)Nc2ccc3nc(N4CCN(C)CC4)cc(C)c3c2)c1
Cc1c(Cl)cccc1NC(=O)NCc1c(-n2cccc2)sc2c1CCCC2
C#CCOc1c(Br)cc(C2C(C(=O)OC)=C(C)NC3=C2C(=O)c2ccccc23)cc1OCC (centres undefined)
Cc1ccc(-c2noc(-c3ccccc3NC(=O)C3CC(=O)N(c4cccc(C)c4)C3)n2)cc1 (centres undefined)
CC1CCCCN1S(=O)(=O)c1cc2c(=O)nc3ccccn3c2cc1Cl (centres undefined)

Potency, active:
O=C(Nc1ccc2oc(-c3ccc4ccccc4c3)nc2c1)c1cc(Br)ccc1Cl 16.5 µM
COc1ccccc1N1CCN(C(=O)c2cnc(N3CCCCC3)c3ccccc23)CC1 5.85 µM
CCC(C)S(=O)(=O)c1oc(-c2cccs2)nc1S(=O)(=O)c1ccccc1 (centres undefined) 1.47 µM
Cc1ccc(-n2c(=O)c3ccc(C(=O)NCc4ccco4)cc3n(Cc3ccc(Cl)cc3)c2=O)cc1 16.5 µM
CCC1CCc2nc3sc(C(=O)Nc4ccc(F)c(F)c4)c(N)c3cc2C1 (centres undefined) 5.85 µM
Cc1cccc(OCc2ccc(-c3nc(C#N)c(NCCN(C)C)o3)o2)c1 5.85 µM
Cc1ccc(CN2C(=O)C(=O)c3cc(Br)cc(C)c32)cc1 5.85 µM
CC(C(=O)NCc1cccc(Br)c1)n1ncn2cccc2c1=O (centres undefined) 1.47 µM
COc1ccc(NC(=O)Cn2c(=O)n(Cc3ccco3)c(=O)c3cc(OC)c(OC)cc32)cc1 14.7 µM
COc1ccc(CCNC(=O)C(C)n2nc(C)c3sc4ccccc4c3c2=O)c(OC)c1 (centres undefined) 4.65 µM
CCS(=O)(=O)c1ncc(Cl)c(C(=O)NCc2ccccc2)n1 3.29 µM
Cc1ccccc1OCCn1c(=N)n(C(C)C)c2ccccc21 9.27 µM
CS(=O)(=O)N(CC(=O)NCCc1ccccc1)c1cc(C(F)(F)F)ccc1Cl 8.26 µM

Source: PubChem BioAssay AID504465 (National Center for Advancing Translational Sciences (NCATS), 2011)
